Screens deposited in PubChem BioAssay by Columbia University Molecular Screening Center.
VCAM1 TNFa inh: reduces TNF alpha induced VCAM1 expression in HUVEC | HUVEC TNFa-induced VCAM-1 immunofluorescence, high-content imaging | inhibition, % at 2 µM | 95,000 compounds, 0.48% hits | AID 802;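 active means inhibition above the batch mean plus 3 SD, with images confirmed as a hit by eye, cut at about 37% in these data; inconclusive means inhibition above that limit but hit not confirmed in images; inactive means inhibition not above that limit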;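 further: 0% = TNF-stimulated DMSO wells and 100% = unstimulated control wells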
NFkB transloc inh: blocks IL-1B driven NFkB nuclear translocation in HUVEC cells. inhibition, % at 2 µM. 94,000 compounds, 0.43% hits. HUVEC IL-1B NFkB p65 nuclear translocation imaging;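 active means inhibition above about 30% together with a positive call from visual inspection of the well image, limit read from the data; inconclusive means inhibition above a set limit but visual check negative; inactive means inhibition not above a set limit, visual check negative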;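 further: nuclear over cytoplasmic p65 intensity ratio measured by imaging; 0% = IL-1B stimulated DMSO wells and 100% = unstimulated DMSO wells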
F-actin modifier: modifiers of cytoskeleton assembly; HUVEC TNFa F-actin phalloidin imaging, high content; inhibition, % at 2 µM; 91,000 compounds, 0.18% hits; AID 836;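 active means inhibition above the batch mean plus 3 SD and confirmed as a hit by visual image inspection, cut at about 30% in these data, passing the limit was not always enough; inconclusive means above the inhibition threshold but rejected on visual inspection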
IL1B NFkB pot: enhances IL-1B driven NFkB nuclear translocation; HUVEC IL-1B NFkB p65 nuclear translocation imaging; activation, % at 2 µM; 94,000 compounds, 0.3% hits; AID 819;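 active means activation above 40%, about the mean plus 3 SD, also judged a hit on visual image review; inconclusive means activation above 40% but not a hit on visual review; inactive means activation not above 40% and no visual hit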;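 further: percent activation is computed from the nuclear over cytoplasmic p65 intensity ratio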
HUVEC tox IL1B: toxic to HUVEC cells under IL-1B stimulation; HUVEC cell count loss, Hoechst imaging, IL-1B stimulated; cell count reduction, % at 2 µM; 94,000 compounds, 0.41% hits;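 active means cell count reduction more than 3 SD above the screen-wide mean, cut at about 70% in these data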;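 further: normalized per plate to untreated control cells as the no-loss baseline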
TNFa cytotox: toxic to HUVEC cells under TNF alpha stimulation | HUVEC TNFalpha-stimulated, Hoechst cell count, imaging | cell count reduction, % at 2 µM | 93,000 compounds, 0.17% hits | AID 848;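 active means cell count reduction exceeding the screen mean by over 5 SD, scaled to untreated wells per plate, cut at about 78% in these data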;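 further: cells counted after 24 h of TNF alpha exposure following the 1 h pretreatment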
* hit, by the source's call; u = inconclusive; x = not tested or not shown. Sampled rows, rich in hits. Any-hit rate of the full collection: about 1.6%.

SMILES	VCAM1 TNFa inh	NFkB transloc inh	F-actin modifier	IL1B NFkB pot	HUVEC tox IL1B	TNFa cytotox
CCC(C)NS(=O)(=O)c1ccc(OCC(=O)N2CCN(CC)CC2)cc1 (stereo not given)	5.3	-2.6	15.2	2.6	-34.0	-26.9
CCN1CCC(O)(c2ccccc2)C(C(=O)c2ccccc2)C1 (stereo not given)	-0.5	5.5	2.6	-5.5	42.0	-5.5
O=C(CNS(=O)(=O)c1ccc(Br)s1)N1CCC2(CC1)OCCO2	29.9	-42.6	22.2	42.6*	13.9	59.4
CCN1/C(=C\C=C\C2=[N+](CC)c3ccccc3C2(C)C)C(C)(C)c2ccccc21	88.0*	-19.0	-40.3	19.0	-17.5	22.7
COC(=O)C1=C(N)Oc2c(c(=O)oc3ccccc23)C1c1cccnc1 (stereo not given)	13.6	11.5	0.1	-11.5	-17.5	-6.1
CCC12C=CCN3CCC4(c5cc(Br)c(OC)cc5N(C)C4C(O)(C(=O)OC)C1OC(C)=O)C32 (stereo not given)	0.5	-40.5	19.9	40.5*	-20.2	6.3
CC(N)Cc1c[nH]c2ccc(Cl)cc12 (stereo not given)	38.9*	x	7.8	x	x	-3.6
CCCCn1c(=O)c(C(=O)Nc2cnccn2)c(O)c2ccccc21	3.7	-5.5	14.8	5.5	-20.5	-6.3
CCN(CC)CCN=Cc1c(O)n(CCC2=CCCCC2)c(=O)[nH]c1=O	6.8	25.8	5.3	-25.8	88.9*	-4.7
CC(C)OCCCNC(=O)c1c(N)n(CC2CCCO2)c2nc3ccccc3nc12 (stereo not given)	15.0	97.3*	5.2	-97.3	90.0*	8.5
CN1C(=O)c2ccccc2Sc2ccc(C(=O)N3CCC4(CC3)OCCO4)cc21	7.5	-156.9	-8.0	156.9*	-3.2	-5.4
CCCC(=O)NC(Oc1ccccc1Cl)C(Cl)(Cl)Cl (stereo not given)	10.3	x	1.6	x	x	-11.7
Cn1c(=O)cc(SCC(=O)N2CCC3(CC2)OCCO3)c2ccc(Cl)cc21	3.7	6.6	-10.9	-6.6	-17.3	-16.2
COc1ccc(CCNCc2ccc(F)cc2)cc1OC	-2.5	12.2	12.4	-12.2	19.2	-24.8
CCCNS(=O)(=O)c1ccc(OCC(=O)N2CCN(C)CC2)cc1	-4.9	-24.7	-5.5	24.7	87.6*	-7.8
CC1C(c2cccs2)=[N+]([O-])C(C)(C(=O)c2ccc(Cl)cc2)N1O (stereo not given)	x	-4.2	x	4.2	20.6	x
O=C1C2CCCN2C(c2cccnc2)N1c1ccc(Cl)c(Cl)c1 (stereo not given)	74.8*	-17.4	-31.4	17.4	-26.0	-20.6
O=P(NS(=O)(=O)c1ccc(Cl)cc1)(Oc1ccccc1)Oc1ccccc1	-16.8	-2.4	0.6	2.4	-14.3	5.3
O=C1C2CCCN2C(c2ccncc2)N1c1ccc(Cl)c(Cl)c1 (stereo not given)	1.5	5.4	-9.1	-5.4	6.0	-4.3
CC(C)(C)c1nc(N2CCN(C(=O)c3ccco3)CC2)c2nnn(Cc3ccccc3Cl)c2n1	-16.7	1.4	13.3	-1.4	-10.2	44.1
COc1ccc(CCNCc2ccccn2)cc1OC	16.7	35.7*	-11.4	-35.7	-8.3	-7.8
O=C(c1ccc(CNS(=O)(=O)c2ccccc2)cc1)N1CCC2(CC1)OCCO2	-1.7	11.3	10.7	-11.3	-14.6	-12.8
CC(c1ccccc1F)n1cc(C(=O)Nc2ccc3nc[nH]c3c2)nn1 (stereo not given)	59.9	15.2	-32.6	-15.2	32.0	80.3*
CC(C)CCn1c(=O)c(C(=O)Nc2ccccc2S(N)(=O)=O)c(O)c2ccccc21	-19.6	38.8*	-4.7	-38.8	-8.8	-6.8
CCOc1ccccc1N1C(=O)NC(=O)C(CCc2ccncc2)(CCc2ccncc2)C1=O	10.4	u	33.0*	-56.5	-21.0	-0.4
O=C(COc1ccc(Cl)cc1)N1CCN(Cc2ccccc2)CC1	3.1	-42.8	-16.1	42.8*	-17.0	-3.5
COc1ccccc1N1C(=O)NC(=O)C(CCc2ccncc2)(CCc2ccncc2)C1=O	3.2	-13.8	5.1	13.8	-48.9	-19.1
O=c1c2ccccc2nc(-c2ccco2)n1-c1cccnc1	-11.3	3.5	-18.0	-3.5	84.1*	-28.7
CC(C)NS(=O)(=O)c1ccc(OCC(=O)N2CCN(Cc3ccccc3)CC2)cc1	18.1	-11.4	-0.4	11.4	-42.7	-21.0
O=C(CF)NC(Nc1cccc2cccnc12)C(Cl)(Cl)Cl (stereo not given)	28.4	-11.3	u	11.3	-8.5	3.1
